An excerpt weighted towards active compounds, which were near 31% of everything screened.
CYP2C19 act – increases human CYP2C19 enzyme activity; P33261; recombinant CYP2C19, luciferin-H EGE luminescence; hits give high values; 0 = fully inhibited enzyme, 1 = untreated enzyme; AID 1025; activation factor at 5 µM; 96,000 tested, under 10 active;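 active means activation factor of at least 2 at 5 µM in the primary screen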;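 further: 0 = wells with 2.5 mM tranylcypromine and 1 = vehicle-only wells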
Target sequence (P33261 whole entry, looked up): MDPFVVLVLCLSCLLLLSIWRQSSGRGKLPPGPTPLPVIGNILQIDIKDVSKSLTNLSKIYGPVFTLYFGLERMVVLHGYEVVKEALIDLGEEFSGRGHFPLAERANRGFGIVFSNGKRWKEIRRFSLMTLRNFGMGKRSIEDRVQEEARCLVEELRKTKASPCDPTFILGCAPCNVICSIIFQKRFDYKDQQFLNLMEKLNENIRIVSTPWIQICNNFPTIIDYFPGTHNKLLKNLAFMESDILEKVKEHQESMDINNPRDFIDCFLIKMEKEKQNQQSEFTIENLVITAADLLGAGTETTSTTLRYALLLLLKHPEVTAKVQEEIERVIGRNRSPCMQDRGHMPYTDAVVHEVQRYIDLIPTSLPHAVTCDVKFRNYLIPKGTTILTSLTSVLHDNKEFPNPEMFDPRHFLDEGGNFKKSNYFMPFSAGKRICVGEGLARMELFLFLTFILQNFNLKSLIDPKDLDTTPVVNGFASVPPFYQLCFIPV
CYP2C9 activ – CYP2C9 (human) activation. recombinant CYP2C9, luciferin-H conversion, luminescence; hits give high values; factor 1 = untreated enzyme, 0 = blocked. activation factor at 5 µM. 1.4% of 96,000 active. AID 1024;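 active means activation factor of 2 or more for CYP2C9 at a 5 µM dose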;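 further: 0 = sulfaphenazole-blocked wells and 1 = vehicle-only wells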
CYP2C9 inh – inhibitors of human CYP2C9. CYP2C9 Supersomes, luciferin-H conversion, luminescence. inhibition, % at 5 µM. 20% of 96,000 active. AID 777;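 active means blocking of liver enzyme CYP2C9 beyond about 50% at 5 µM, limit read from the data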
CYP2C19 inh – blocks human cytochrome P450 2C19; CYP2C19 Supersomes, luciferin-H EGE luminescence, 30 min; inhibition, % at 5 µM; 21% of 96,000 active; AID 778;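 active means CYP2C19 inhibition above a set limit at 5 µM in the primary screen, cut at about 50% in these data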;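 further: plate controls were negative control wells for no effect and 2.5 mM tranylcypromine positive control for full effect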
* marks the source's active call; other numbers are inactive results.

SMILES	CYP2C19 act	CYP2C9 activ	CYP2C9 inh	CYP2C19 inh
Cc1ccccc1CSc1nnc(C)n1N	1	1.1	-8	-4
CCCOc1cc(CC(=O)NCc2ccco2)ccc1OC	0.3	0.4	63*	71*
N#Cc1c(C(F)(F)F)cc(-c2ccccc2)[nH]c1=O	1.1	0.4	58*	-10
CCNC(=O)CSc1nc2cc(OC)c(OC)cc2c(=O)n1CCC1=CCCCC1	0.5	0.5	52*	52*
CCOC(=O)Cc1nnc(NC(=O)COc2ccc(F)cc2)s1	1	0.8	21	0
CCOC(=O)c1c(C)[nH]c(C)c1C(=O)CSc1nnc(-c2ccc(OC(F)F)cc2)o1	0.8	0.7	33	19
CC1CCCCC1NC(=O)Cn1ncc2ccccc21 (stereo not drawn)	0.7	1	-2	31
Cc1ccc(C(=O)NC(C)CCc2ccccc2)cc1[N+](=O)[O-] (stereo not drawn)	0.6	0.7	28	37
O=C(CSc1nc(O)c(Cc2ccccc2)c(=O)n1-c1ccccc1)N1CCOCC1	1.1	1.2	-23	-10
COCCCn1c(SCc2ccccc2)nc2cc(OC)c(OC)cc2c1=N	0.5	0.4	64*	54*
COc1ccc(OC)c(S(=O)(=O)N2CCN(c3ccccn3)CC2)c1	0.2	0.2	77*	83*
Cc1nc2ncnn2c(C)c1Cc1c(Cl)cccc1Cl	0.4	0.7	30	62*
COc1ccc(NC(=O)Cn2nc(C(F)(F)F)c3c2CCCC3)c(OC)c1	0.3	0.7	27	75*
Cc1ccc(NC(=O)c2cc(=O)c3ccccc3o2)cc1	0.7	0.9	7	30
O=S(=O)(Cc1ccccc1Cl)N1CCCCC1	0.4	1.5	-46	60*
CCOc1ccccc1N1CCN(C(=O)Nc2ccc(F)c(Cl)c2)CC1	0.8	1.1	-13	24
COc1ccc(N(CC(=O)NCc2ccccc2)S(=O)(=O)c2c(C)nn(C)c2C)cc1	0.2	0.7	30	85*
N#Cc1c(NC(=O)CSC2=NCCS2)sc2c1CCCC2	1.1	1	4	-7
O=C(CCCCn1c(=O)c2ccccc2n(CC(=O)Nc2ccc(F)cc2)c1=O)NCc1ccco1	0.4	0.2	81*	55*
COc1ccc(CCNC(=O)c2nc3ncccn3n2)cc1OC	1	0.9	10	5
O=C(NCCCn1ccnc1)c1cn(-c2ccccc2)nc1-c1ccccc1	0.4	0.1	94*	64*
Cc1ccc(S(=O)(=O)N2CC3(C)CN(S(=O)(=O)c4ccc(C)cc4)CC(C)(C2)C3=O)cc1	1.1	1.1	-6	-12
Cc1cc(OCC(=O)Nc2ccncc2)ccc1Br	0	0	99*	100*
COc1ccc(NC(=O)CSc2nnc(-c3ccccc3C)n2N)cc1	0.4	0.3	74*	58*
CCOc1cccc(CNn2cnnc2)c1OCc1ccccc1Cl	0.2	0.8	20	76*
SMILES	CYP2C19 act	CYP2C9 activ	CYP2C9 inh	CYP2C19 inh
CCc1nc(NCCC(C)C)c(C#N)c2c1CCCC2	1	0.8	17	1
Cc1ccc(N(CC(=O)NCC2CCCO2)S(C)(=O)=O)cc1Cl (stereo not drawn)	0.8	1.1	-9	19
CC(C)Cn1[nH]c2c3c(ccc2c1=O)C(=O)c1ccccc1C3=O	0.4	0.2	80*	61*
O=C(Nc1ccc2c(c1)OCO2)c1ccc(Cl)s1	0.2	0.4	62*	81*
CSCCC(NC(N)=O)C(=O)NCC1CCCCC1 (stereo not drawn)	1.1	1.2	-16	-7
CCNC(=S)N1CCC(c2nc3ccccc3s2)CC1	0.2	0.6	39	84*
COc1ccc(Br)cc1CNC(=O)CCN1C(=O)COc2ccccc21	0.2	1.1	-8	81*
CCCOc1nc2c(c(=O)n(C)c(=O)n2C)n1Cc1cccc2ccccc12	0.8	0.5	47	24
CC(/C=C/c1ccccc1)NC(N)=O (stereo not drawn)	0.7	0.4	61*	32
CC(C)n1c(N2CCN(C(=O)c3cccs3)CC2)nc2ccccc21	0.5	0.4	58*	51*
N#Cc1ccc(Oc2ccc(/C=N/O)cn2)cc1	0.7	1.1	-11	26
Cc1ccccc1Oc1ncnc2sccc12	0.6	1.1	-12	36
Cc1ccc(Cl)c2c1NC(=O)C2(O)CC(=O)c1ccc(Br)cc1 (stereo not drawn)	0.4	1	4	61*
Cc1cccc(C)c1NC(=O)N1CCC(N2CCCCC2)CC1	1.1	1	-5	-8
CCOC(=O)c1c(C)[nH]c(C)c1C(=O)COC(=O)c1ccc(S(=O)(=O)N(CC)CC)cc1	0.2	0	97*	84*
CC(=O)CCCCn1c(=O)c2c(ncn2C)n(C)c1=O	0.8	0.5	51*	15
CCOC(=O)CSc1nc2sc(C)c(C)c2c(=O)[nH]1	0.7	0.8	21	26
O=C1COc2ccc(C(=O)c3ccccc3C(=O)NCc3ccccc3)cc2N1	0.2	0.7	30	75*
CC(=O)c1ccc(S(=O)(=O)N(Cc2cc3cc4c(cc3[nH]c2=O)OCCO4)CC2CCCO2)cc1 (stereo not drawn)	1	1.1	-7	3
Cc1ccc(C(=O)CC2(O)C(=O)N(C)c3ccc(Br)cc32)c(C)c1 (stereo not drawn)	0.4	0.4	55*	62*
C=CCNC(=O)CN(c1ccc(F)c(Cl)c1)S(C)(=O)=O	0.4	0.9	7	57*
COC(=O)c1ccccc1NC(=O)C1CC(c2ccccc2O)=NO1 (stereo not drawn)	0.9	1.2	-20	9
CCN(CC)c1ccc(NC(=O)CN2CCN(S(=O)(=O)c3cc(Cl)ccc3OC)CC2)cc1	0.3	1.3	-28	72*
CCN1C(=O)C(O)(CC(=O)c2ccccn2)c2ccccc21 (stereo not drawn)	1	1	0	0
Cc1ccc2c(CSc3nnc(N)s3)cc(=O)oc2c1	0.2	0.6	40	85*
SMILES	CYP2C19 act	CYP2C9 activ	CYP2C9 inh	CYP2C19 inh
CC(C)(C)c1ccc(C(=O)NNC(=O)c2ccccc2Br)cc1	1.1	1.1	-5	-10
CCc1c(C(=O)Nc2cc(C)ccc2OC)[nH]c(C)c1C(C)=O	0.4	0.7	35	55*
CCOC(=O)N1CCN(S(=O)(=O)c2cc(OCC(=O)NC3CCCCC3)c(C)cc2Cl)CC1	0.5	0.4	62*	54*
Cc1ccccc1N1CCN(C(=O)c2ccccc2NC(=O)C2CC=CCC2C(=O)O)CC1 (stereo not drawn)	0.8	0.6	37	16
O=C(COC(=O)c1ccc(NS(=O)(=O)c2ccc3c(c2)OCCO3)cc1)NC1CC1	0.9	0.4	62*	15
CCCCN1C(=O)C2C(c3ccc(OC)cc3O)NC(CC(C)C)(C(=O)O)C2C1=O (stereo not drawn)	1.1	1.2	-20	-11
O=C(CC1Oc2ccccc2NC1=O)NC1CCCC1 (stereo not drawn)	0.7	2.4*	-138	34

Assay outcomes (PubChem BioAssay)
